Screening data from PubChem.
aSyn 5UTR act – Activators working through SNCA 5'UTR binding (MLPCN). alpha-synuclein 5'UTR reporter, activators screen. activity score, % (tested at 7.5 µM), hits read low. AID 1814. 7.1% of 300,000 active; in the data active means activity score below about -60%
Numbers stand for hits; . = inactive. A selection follows.

SMILES	aSyn 5UTR act
O=C(Nc1ccc(NC(=O)C2CC2)cc1)c1cccs1	-168.6
CC1(C)Cc2c(sc(NC(=O)COc3cccc4ccccc34)c2C#N)C(C)(C)N1	.
COc1ccc(-c2cn(CC3CCCCC3)nn2)cc1	-120
O=C(Nc1ccccc1)c1ccc(-c2ccccc2Cl)o1	-178
O=c1[nH]c(/C(Cl)=C/c2cc(Cl)ccc2O)nc2cc(Cl)ccc12	-90
O=C(/C=C/c1ccco1)Nc1nnc(-c2ccco2)s1	-117
O=C(/C=C/NCc1cccnc1)c1ccc(-c2ccccc2)cc1	-81.3
Cc1ccc(/C=N/Nc2ccccn2)s1	-149.3
CCOC(=O)Cc1c(C)nc2c(-c3ccccc3)c(-c3ccccc3)[nH]n2c1=O	-85
N/C(=N\OC(=O)Cc1ccccc1)c1cccc(Br)c1	-72
CCc1nnc(NC(=O)C2Cc3ccccc3CN2S(=O)(=O)c2ccc(C)cc2)s1 (configuration not stated)	-81
CS(=O)c1ccccc1-c1nc(-c2cccc(Cl)c2)no1 (configuration not stated)	-143.8
CCCc1cc(-c2nc(N)ncc2-c2ccc3c(c2)OCCCO3)c(O)cc1OC	.
CC1CCc2c(sc(/N=C/N(C)C)c2C#N)C1 (configuration not stated)	-80.4
CCOc1cc(/C=C2\CCC/C(=C\c3cc(Cl)c(O)c(OCC)c3)C2=O)cc(Cl)c1O	-329
O=C(c1cc(-c2ccccc2)on1)N1CCCCCC1	-199.9
CC(C)c1ccc2oc(-c3ccc(NC(=O)c4ncn[nH]4)cc3)nc2c1	-80
CC1CC(C)(C)NC(=S)N1CCCC(=O)Nc1ccc2c(c1)OCCO2 (configuration not stated)	-90.7
CCOC(=O)c1ccc(NCc2ccc(N(C)C)cc2)cc1	-87
CN1CCc2nc(NC(=O)c3cccc(OC(F)F)c3)sc2C1	-66.7
O=[N+]([O-])c1cccc(NC(=S)Nc2nc(-c3ccc(Cl)cc3Cl)cs2)c1	.
Cc1ccc(Nc2nc(C)cs2)cc1	-125.3
CCOc1ccc(N/C(C)=C\C(=O)c2ccc3c(c2)OCCO3)cc1	-132.5
Cc1nc2cc(NC(=O)N3CCC(c4ccccc4)C3)ccc2n1C (configuration not stated)	-103.8
O=C(COc1ccccc1[N+](=O)[O-])Nc1ccc2c(c1)OCO2	-133
SMILES	aSyn 5UTR act
Cc1cc(NC(=O)Nc2ccccc2Cl)no1	-74
O=C(NC(=S)NCCc1ccccc1)c1ccco1	-79.6
O=C(Nc1cccc(O)c1)c1ccc(Br)cc1	-181.2
Brc1ccc(N=Cc2ccccn2)cc1	-73
C=CCNc1nc(-c2ccc([N+](=O)[O-])cc2)cs1	-182
c1ccc(CSc2ccc(-c3ccccn3)nn2)nc1	-62
Cc1cc(N2CCCC2)nc(SCC(=O)c2ccccc2)n1	-88.5
COc1cc(SC)ccc1C(=O)Nc1ccccc1	-184.1
O=C(Cc1cccs1)Nc1ccc(N2CCOCC2)cc1	-97
N#C/C(=C\c1ccccc1[N+](=O)[O-])c1nc(C2CC2)cs1	-264
COc1cc(/C=N/n2cnnc2)ccc1OCCSc1ccc(C)cc1	-78
COc1ccc(C(=O)O/N=C(\N)c2ccc(Br)cc2)cc1	-174
O=C(NC(=S)Nc1ccc(N2CCCCC2)c(Cl)c1)c1cccs1	-109.8
CCCC(C)NC(=O)c1cccc(Oc2ccccc2)c1 (configuration not stated)	-64.5
Cc1nn(-c2ccc(C(=O)O)cc2)c(N)c1-c1ccccc1	-179
CC1(C)SC(=S)N(NC(=O)Nc2cccc3ccccc23)C1N(O)C(=O)Nc1ccccc1 (configuration not stated)	-88
COc1ccc2nc(NC(=O)Cc3cccs3)sc2c1	-131.8
O=C(COc1ccc(Cl)cc1Cl)NC1CCSC1=O (configuration not stated)	-86
O=C(CC(Nc1ccccc1Cl)C(=O)OCC(=O)c1cccs1)c1ccccc1 (configuration not stated)	-119
O=C(NC1=NCCS1)Nc1ccccc1	-121.1
COc1ccc(C(=O)C(OC(=O)c2ccccc2Cl)c2ccccc2)cc1 (configuration not stated)	-104.0
O=C(Nc1cccc(Br)c1)c1cc2ccccc2o1	-184
N#C/C(=C\c1ccc([N+](=O)[O-])cc1)c1nc(C2CC2)cs1	-84
COc1ccc(C(=O)/C=C/c2ccc(F)cc2)c(OC(=O)c2ccc([N+](=O)[O-])cc2)c1	-122.1
Cc1ccc(-c2onc3ccc(C=O)cc23)cc1	-139
SMILES	aSyn 5UTR act
CCc1ccc2[nH]c(=O)c(CN(Cc3nnnn3C3CCCC3)C3CCCCC3)cc2c1	-70
c1ccc2[nH]c(NN=C3CCCCCC3)nc2c1	-113.7
N/C(=C\C(=O)c1cc(Cl)ccc1O)C(Cl)(Cl)Cl	-80.1
Cc1ccccc1-n1c(SCC(=O)N/N=C/c2c(C)nn(-c3ccccc3)c2C)nc2ccccc2c1=O	.
CN(C)/C=N/c1ncc(C(=O)c2ccccc2)s1	-160
Oc1oc(-c2ccc(Br)cc2)nc1/C=N/c1ccccn1	-81
CCCCNC(=O)c1ccc(Cn2c(=S)[nH]c3c([nH]c4ccc(OC)cc43)c2=O)cc1	.
COC(=O)N1N=C(c2ccccc2)CC1(O)C(F)(F)F (configuration not stated)	-64.7
O=C(Nc1nc2ccccc2[nH]1)c1ccc(F)c(S(=O)(=O)N2CCOCC2)c1	-98.7
Cc1oc(-c2ccc3c(c2)OCCO3)cc1C(=O)O	-135
COC(=O)c1ccc(NC(=O)Nc2ccc(F)cc2)cc1	-141
N#C/C(=C\c1ccc(O)cc1)c1nc2ccccc2o1	-120
Cc1ccc(NC(=S)NNC(=O)c2ccccc2OC(F)F)cc1	-86.7
CC1Cc2cc(/C=C3/SC(=S)NC3=O)ccc2O1 (configuration not stated)	-106
O=C(NNC(=S)Nc1ccccc1)c1ccc(O)cc1	-131
O=C(OCC(=O)c1cccc2ccccc12)c1ccc(CO)cc1	-98.2
Nc1ccc(NC(=O)c2cccc(C(=O)Nc3ccc(N)cc3Cl)c2)c(Cl)c1	-85.4
C/C(Cc1ccccc1)=N\NC(=O)c1ccccn1	-67
O=C(NC1CCCCC1)c1cc2cc(Br)ccc2o1	-138.3
CCCCc1ccc(NC(=O)Nc2cccnc2)cc1	-102
Clc1ccc(OCc2cn3ccccc3n2)c2ncccc12	-158
CCC(=O)c1ccc(OCC(O)Cn2nnc3ccccc32)cc1 (configuration not stated)	-74
O=[N+]([O-])c1ccc(N=Nc2ncc[nH]2)cc1	-96
CSc1nc2ccc3nc(NC(=O)c4ccccc4)sc3c2s1	-317.6
O=C(NC1CCCC1)c1cc(-c2ccc(Cl)c(Cl)c2)on1	-151
SMILES	aSyn 5UTR act
Cc1ccc(NC(=O)c2cc3ccccc3o2)nc1	-94.6
CC(C)c1ccc(NC(=O)c2ccc3snnc3c2)cc1	-117.5
Cc1cc(C)c2c(CN3CCC(C)CC3)cc(=O)oc2c1	-156.9
S=c1nc(COc2ccccc2)[nH]c2ccccc12	-111.9
CCN1C(=Nc2ccc(Cl)cc2)SC/C1=C\C(=O)OC	-81
Cc1cccc2nc3c(nc12)-c1ccccc1C3=O	-106.1
Cc1ccc(-c2nnc(SCC#CCOC(=O)c3cccs3)o2)cc1	-71
C/C(=N\NC(=O)CSCc1ccc(Cl)cc1)c1ccc(NC(=O)c2ccccc2)cc1	-137.0
O=[N+]([O-])c1ccc(N/N=C/c2cccc(O)c2O)cc1	-170
COCCn1c(C)cc(C(=O)COC(=O)c2cc3c(s2)CCC3)c1C	-78
C/C(=N\NC(=O)c1cccc(N/N=C(\C)c2ccco2)c1)c1ccco1	-81.2
COc1c(O)ccc(/C=N/NC(=O)c2ccc3c(c2)OCCO3)c1[N+](=O)[O-]	-110
O=C(/C=C/c1ccccc1)Nc1ccc(N2CCCCC2)cc1	-196
COc1ccc(C(=O)N=C2CCC(C#N)=C3c4cc(OC)c(OC)cc4CCN23)cc1	.
